Experimental data: PubChem BioAssay AID1159580 (chemical genetic matrix, 2015)
About 2,000 (36%) of roughly 5,500 compounds were called active. Not shown: some 18% with an inconclusive outcome. No stated cut-off is given here; in the data, active means normalized growth mostly below about 0.91 (no sharp cut-off); inconclusive means no clear call, values can overlap the other calls; inactive means mostly above about 0.92. The list shows a part of the results.

Test: chemical genetic growth profiling, strain panel (AID 1159580);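 further: tested at 20 µM; growth read once vehicle control cultures reached saturation at 30 °C; 1 = growth at the plate median or of vehicle wells; lower values mean less growth of the strain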
Details: S. cerevisiae deletion strains, growth OD

Measured: normalized growth

O=C1C(NCc2ccccc2)=C(NCc2ccccc2)C(=O)c2ccccc21
inactive: locus YAR019C, strain CDC15, hits give low values 0.929 | locus YBL105C, strain PKC1, hits give low values 0.915 | locus YBR135W, strain CKS1, hits give low values 0.918 | locus YBR136W, strain MEC1, hits give low values 0.913 | locus YBR160W, strain CDC28, hits give low values 0.92 | locus YDL017W, strain CDC7, hits give low values 0.922 | locus YDL028C, strain MPS1, hits give low values 0.904 | locus YDL101C, strain DUN1, hits give low values 0.916 | locus YDL108W, strain KIN28, hits give low values 0.897 | locus YDL132W, strain cdc53, hits give low values 0.907 | locus YDL214C, strain PRR2, hits give low values 0.869 | locus YDR052C, strain DBF4, hits give low values 0.931 | locus YDR054C, strain cdc34, hits give low values 0.921 | locus YDR477W, strain SNF1, hits give low values 0.839 | locus YER123W, strain YCK3, hits give low values 0.845 | locus YER133W, strain GLC7, hits give low values 0.839 | locus YFL009W, strain cdc4, hits give low values 0.902 | locus YFL029C, strain CAK1, hits give low values 0.913 | locus YFR003C, strain YPI1, hits give low values 0.912 | locus YFR019W, strain FAB1, hits give low values 0.942 | locus YGR040W, strain KSS1, hits give low values 0.825 | locus YGR052W, strain FMP48, hits give low values 0.893 | locus YGR092W, strain DBF2, hits give low values 0.744 | locus YHR030C, strain SLT2, hits give low values 0.885 | locus YHR079C, strain IRE1, hits give low values 0.979 | locus YHR082C, strain KSP1, hits give low values 0.883 | locus YHR205W, strain SCH9, hits give low values 0.931 | locus YIL147C, strain SLN1, hits give low values 0.895 | locus YJL095W, strain BCK1, hits give low values 0.886 | locus YJL128C, strain PBS2, hits give low values 0.885 | locus YJL157C, strain FAR1, hits give low values 0.833 | locus YJR066W, strain TOR1 (second series), hits give low values 0.775 | locus YJR066W, strain TOR1, hits give low values 0.879 | locus YKL048C, strain ELM1, hits give low values 0.829 | locus YKL067W, strain YNK1, hits give low values 0.862 | locus YKL101W, strain HSL1, hits give low values 0.875 | locus YKL193C, strain SDS22, hits give low values 0.906 | locus YKL203C, strain TOR2, hits give low values 0.84 | locus YLR113W, strain HOG1, hits give low values 0.895 | locus YLR133W, strain CKI1, hits give low values 0.856 | locus YLR403W, strain SFP1, hits give low values 0.802 | locus YML070W, strain DAK1, hits give low values 0.871 | locus YMR001C, strain CDC5, hits give low values 0.896 | locus YMR205C, strain PFK2 (second series), hits give low values 0.878 | locus YMR277W, strain FCP1, hits give low values 0.903 | locus YNL006W, strain LST8, hits give low values 0.923 | locus YNL020C, strain ARK1, hits give low values 0.845 | locus YNL161W, strain CBK1, hits give low values 0.922 | locus YNL183C, strain NPR1, hits give low values 0.904 | locus YNL222W, strain SSU72, hits give low values 0.925 | locus YNL307C, strain MCK1 (second series), hits give low values 0.842 | locus YOL078W, strain AVO1, hits give low values 0.911 | locus YOL136C, strain PFK27, hits give low values 0.884 | locus YOR061W, strain CKA2, hits give low values 0.817 | locus YOR119C, strain RIO1, hits give low values 0.784 | locus YOR231W, strain MKK1, hits give low values 0.954 | locus YOR329C, strain SCD5, hits give low values 0.935 | locus YPL031C, strain PHO85, hits give low values 0.837 | locus YPL153C, strain RAD53, hits give low values 0.826 | locus YPL204W, strain HRR25, hits give low values 0.827 | locus YPL209C, strain IPL1, hits give low values 0.934 | locus YPL256C, strain CLN2, hits give low values 0.986 | locus YPR025C, strain CCL1, hits give low values 0.93 | locus YPR106W, strain ISR1, hits give low values 0.899 | locus YPR111W, strain DBF20, hits give low values 0.91 | strain NNK1, hits give low values 0.902 | strain TSCII, hits give low values 0.907
active: locus YDR226W, strain ADK1, hits give low values 0.893 | locus YFR028C, strain CDC14, hits give low values 0.881 | locus YJR016C, strain ILV3, hits give low values 0.898 | locus YNL207W, strain RIO2, hits give low values 0.874
